The campaign covered roughly 360,000 compounds. About 11,000 (3.1%) were called active. The list comes from a sample in which actives are over-represented; it also holds similar structures and randomly drawn compounds. Unmarked numbers belong to inactive results. Cut-off read from the data, not from the text of the source: active = activity change below about -30%; inactive = the rest.
% is set by controls: 0 for no effect and ±100 for the full control effect.

D(1A) dopamine receptor (Homo sapiens), sequence (P21728 whole entry, looked up): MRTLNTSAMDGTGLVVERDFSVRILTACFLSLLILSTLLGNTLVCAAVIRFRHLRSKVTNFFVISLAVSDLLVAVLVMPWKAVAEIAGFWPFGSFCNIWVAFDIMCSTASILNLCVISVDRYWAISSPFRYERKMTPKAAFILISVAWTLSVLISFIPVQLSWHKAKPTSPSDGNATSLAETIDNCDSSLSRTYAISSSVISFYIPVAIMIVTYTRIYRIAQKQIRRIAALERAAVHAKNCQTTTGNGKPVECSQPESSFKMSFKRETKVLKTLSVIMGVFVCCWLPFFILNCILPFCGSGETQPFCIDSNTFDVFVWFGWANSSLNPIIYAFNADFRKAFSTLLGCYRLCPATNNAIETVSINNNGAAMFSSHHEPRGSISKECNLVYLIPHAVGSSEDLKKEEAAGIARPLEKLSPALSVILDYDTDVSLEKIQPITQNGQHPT

The target in this assay is D(1A) dopamine receptor (Homo sapiens) (UniProt P21728). Put plainly: Antagonist of Human D 1 Dopamine Receptor: qHTS. The note with it: HEK293 TREx D1 cells, calcium flux, dopamine EC80; at 10 µM; active compounds read low. Summed up:
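HEK293 T-REx cells expressing inducible, force-coupled D1 receptor; no-wash Ca dye, 30–90 min RT. Cmpd → 180 s read at 1 Hz → EC80 DA → 180 s read.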
For `Cc1nn(-c2ccccc2)c(Cl)c1/C=C/C(=O)c1ccc(O)cc1`, the activity change, negative = inhibition was -19.2%. With `O=C(Nc1nnc(S(=O)(=O)N2CCCc3ccccc32)s1)c1cccc(F)c1`, the activity change, negative = inhibition is -7.22%. Next, `COc1ccc(NC(=O)CSc2nccn2Cc2ccc3c(c2)OCO3)cc1`: 6.87%; `N#CC1(NC(=O)COC(=O)CCN=C2NS(=O)(=O)c3ccccc32)CCCCC1`: -2.93%. With `CCOC(=O)CCC(=O)OCC(=O)NC(C)C1CC2CCC1C2` (stereo not drawn), the activity change, negative = inhibition is -3.11%. In the case of `COC(=O)c1ccccc1NC(=O)c1ccc2c(=O)n3c(nc2c1)CCCCC3`, the activity change, negative = inhibition was 5.25%. For `Cc1nn(C)c(Oc2ccccc2)c1CCNS(=O)(=O)c1ccc(F)cc1`, the activity change, negative = inhibition was -5.72%. `O=C1/C(=C/c2ccc(F)cc2)SC(=S)N1NS(=O)(=O)c1ccccc1`: the activity change, negative = inhibition was -4.82%. Next, `CCOC(=O)C1CCCN(S(=O)(=O)c2cc(-c3cc(C)no3)ccc2OC)C1` (stereo not drawn): -12.1%. Consider `CC(C)C12CN3CC(C(C)C)(CN(C1)C3c1ccc(OCc3ccccc3)cc1)C2=O` (stereo not drawn), for which the activity change, negative = inhibition is -2.54%. Next, `O=C(CSc1n[nH]c(-c2cccnc2)n1)Nc1ccnc2ccccc12`: -30.8% (active); `Cc1cc(C(F)(F)F)c(C#N)c(SCC(=O)NC2CC2)n1`: -10.9%; `COc1ccc(-c2ccc(CNCCCN3CCOCC3)o2)cc1Cl`: -8.26%. Next, `COc1ccc(C2=NC(c3ccncc3)=Nc3ccc(Br)cc3N2)cc1`: -11.7%. With `CCOc1ccc(NC(=O)Cn2cc(C(=O)c3ccc(C)cc3)c(=O)c3cc4c(cc32)OCCO4)cc1`, the activity change, negative = inhibition is 4.79%. Regarding `CCS(=O)(=O)n1nc(-c2ccccc2)nc1SCc1ccccc1`, the activity change, negative = inhibition was -30.7% (active).

For the molecule `CCCCc1ccc(NC(=O)NCc2cccnc2)cc1`, the activity change, negative = inhibition is 19%. As to `Cc1nn(C)cc1CNC(=O)Nc1ccc(Cl)cc1`, the activity change, negative = inhibition was 5.45%. Next, `CCc1ccccc1NC(=O)Cn1c(=O)n(CC2CCC(C(=O)NCCc3ccccc3)CC2)c(=O)c2ccccc21` (stereo not drawn): 9.85%; `CCOc1ccc(CCNC(=O)Nc2ccccc2)cc1OCC`: 14.7%.

With `CC(=O)c1sc(NC(=O)C2=NN(c3ccccc3)C(=O)CC2)nc1C`, the activity change, negative = inhibition is 2.3%. Turning to `Cc1ccc(NC(=O)NC(=O)c2ccccc2)cc1F`, the activity change, negative = inhibition is -1.14%. As for `COc1cccc(-c2nnc(SCC(=O)N3CCC(C)CC3)o2)c1`, the activity change, negative = inhibition is 2.47%. For the molecule `Cc1ccc2[nH]c(=O)c(CN(CCCN(C)C)C(=O)Nc3cccc(Cl)c3)cc2c1`, the activity change, negative = inhibition was -39.7% (active). For `COc1ccc(C(=O)Nc2ccnn2C2CCN(Cc3ccncc3)CC2)cc1`, the activity change, negative = inhibition was -37.3% (active). Regarding `Cc1ccn2c(Nc3ccc4c(c3)OCCO4)c(-c3ccc(C)s3)nc2c1`, the activity change, negative = inhibition was -15.7%. In the case of `COc1ccc(CCNC(=O)CCc2c(C)nc3c(c(C)nn3-c3ccc(C)c(C)c3)c2C)c(OC)c1OC`, the activity change, negative = inhibition was -6.08%.

For the molecule `Cc1cc(C)cc(NS(=O)(=O)c2ccc(-c3cc(C)no3)s2)c1`, the activity change, negative = inhibition was -9.8%. Next, `O=c1cc(Cn2nnc(-c3ccc(Cl)cc3)n2)nc2sccn12`: -32.8% (active). `Cc1cccc(NC(=O)CSc2nnc(CNC(=O)c3cccc(C)c3)n2-c2ccccc2)c1`: the activity change, negative = inhibition is -12.8%.

In the case of `CCCCOc1ccc(CN2C(=O)C(=O)c3cc(Br)cc(C)c32)cc1OC`, the activity change, negative = inhibition is -30.4% (active). Take `C#CCOCCOCCOCCNc1nc(N2CCN(C(=O)[C@H](CCC(=O)O)n3cc(C(N)CO)nn3)CC2)nc(N2CCN(C(=O)[C@H](CCCCN)n3cc(C(N)[C@H](C)CC)nn3)CC2)n1` (stereo partly drawn): the activity change, negative = inhibition is -39.7% (active). Take `COC(=O)c1sccc1NN1C(=O)c2ccccc2C1=O`: the activity change, negative = inhibition is -47.9% (active). With `Cc1ccccc1CNC(=O)CSc1nnc(C)c2c(C)n(-c3ccccc3)nc12`, the activity change, negative = inhibition is -8.46%. With `COc1ccccc1N1CCN(S(=O)(=O)CCNC(=O)COc2ccc(F)cc2)CC1`, the activity change, negative = inhibition was -4.69%. For `COc1ccc(NC(=O)CSc2nnc(-c3cccs3)n2Cc2ccco2)cc1OC`, the activity change, negative = inhibition is 8.42%. `Cn1nnnc1SCCCNCc1cccc(OCc2ccc(Cl)cc2)c1`: the activity change, negative = inhibition was -15.2%. On to `CC1=C(c2ccc(C)cc2)S(=O)(=O)NC1=NCCCN1CCN(c2cc(C)ccc2C)CC1`, for which the activity change, negative = inhibition is 10.4%. With `COc1cccc(CNC(=O)Cc2csc3nc(-c4ccccc4)cn23)c1`, the activity change, negative = inhibition was 8.74%. Take `CC1CCN(c2ccc(C(=O)NCc3ccc4c(c3)OCO4)cc2[N+](=O)[O-])CC1`: the activity change, negative = inhibition is -7.43%. With `CCN1CCN(c2ncnc3c2cnn3-c2ccc(C)c(C)c2)CC1`, the activity change, negative = inhibition is 0.119%. For the molecule `CCOC(=O)c1c(NC(=O)c2cc(CC)on2)sc(C(C)=O)c1C`, the activity change, negative = inhibition is -23.3%.

Consider `Cc1nnc(NC(=O)C(c2ccccc2)c2ccccc2)s1`, for which the activity change, negative = inhibition is 0.172%. For the molecule `CCOCCCNC(=O)c1ccc2nc(CCc3ccccc3)oc2c1`, the activity change, negative = inhibition is -1.1%. On to `O=C(NCCCN1CCN(c2cccc(Cl)c2)CC1)c1nnc(Cc2ccc(F)cc2Cl)o1`, for which the activity change, negative = inhibition is -33.5% (active). As for `S=C(NCCc1ccccc1)NCc1ccccc1Cl`, the activity change, negative = inhibition was -29.8%. Consider `Cc1ccc(NS(=O)(=O)c2ccc(C(C)(C)C)cc2)cn1`, for which the activity change, negative = inhibition is -7.23%. Consider `COc1cccc(C(=O)NC2=NC(c3ccc(N(C)C)cc3)CC(=O)N2)c1` (stereo not drawn), for which the activity change, negative = inhibition was -6.47%.

For `COc1ccc(OCC(=O)Nc2ccc(N3CCC(C)CC3)cc2)cc1`, the activity change, negative = inhibition was -33.3% (active).

Take `Cc1ccc(CSc2ccc(S(=O)(=O)N3CCCCC3)cn2)cc1`: the activity change, negative = inhibition is 2.76%. Next, `COc1ccc(C(=O)OCC(=O)c2ccc(Cl)s2)c(OC)c1OC`: -34.5% (active); `Cc1ccc(NC(=S)NCCc2ccc(Cl)cc2)c(C)c1`: 22.5%; `O=C(CSc1ccccc1)Nc1ccc(C(=O)Nc2cccc(O)c2)cc1`: -29.1%. For `COc1cccc(CNCCSc2nnnn2C)c1OCc1ccccc1Cl`, the activity change, negative = inhibition was -5.2%.

Take `Cc1cc2n(n1)C(c1cc(C(C)(C)C)c(O)cc1O)Nc1ccccc1-2` (stereo not drawn): the activity change, negative = inhibition is 0.223%. Turning to `Cc1cc(Cl)c(S(=O)(=O)N(C)C)cc1OCC(N)=O`, the activity change, negative = inhibition is 5.54%. Next, `CC(=O)c1sc(N/N=C/c2ccc(C(C)C)cc2)nc1C`: -11%.

As for `CC(C)(C)NC(=O)CSc1nnc(NC(=O)CCc2ccccc2)s1`, the activity change, negative = inhibition is -22.4%.

Source of the values: PubChem BioAssay AID504652 (National Center for Advancing Translational Sciences (NCATS), 2011).
